# Bioassay records as filed in PubChem.
# Sampled rows, rich in hits. Any-hit rate of the full collection: about 8.5%.
# NPSR antagonist: blocks cAMP signaling of the human neuropeptide S receptor; CHO-NPSR cells, cAMP TR-FRET, antagonist mode; Potency, µM (series often up to 38.3 µM), for the others: top-dose activity change, negative = inhibition, actives largely listed as inhibitors; hit rate 1% among 220,000; Q6W5P4; AID 1461; active = well fitted curve in the direction sought with a large enough effect; inconclusive = small, poorly fitted or top-dose-only effect, or another doubt; inactive = no such curve, though single readings can be large; an effect the other way counts as inactive or inconclusive; also: potency is read from the fitted curve at half-maximal effect; nearly all actives have a fitted effect of over 50% in size
# RGS12 GoLoco inh: inhibitors of human Gai1-RGS12 GoLoco interaction (red fluorophore) | hit rate 0.44% among 230,000 | Potency, µM (doses to about 61.6 µM), inactives show at the top dose activity, negative = inhibition, actives largely listed as inhibitors | Gai1:RGS12 GoLoco peptide FP, rhodamine, 10 min | AID 880 | P63096; active = well fitted inhibition curve with a large enough effect, not every such curve was filed as active; inactive = no such curve, though single readings can be large or run the other way; also: potency is read from the fitted curve at half-maximal effect; nearly all actives have a fitted effect of over 30% in size
# Target sequence (P63096 whole entry, looked up): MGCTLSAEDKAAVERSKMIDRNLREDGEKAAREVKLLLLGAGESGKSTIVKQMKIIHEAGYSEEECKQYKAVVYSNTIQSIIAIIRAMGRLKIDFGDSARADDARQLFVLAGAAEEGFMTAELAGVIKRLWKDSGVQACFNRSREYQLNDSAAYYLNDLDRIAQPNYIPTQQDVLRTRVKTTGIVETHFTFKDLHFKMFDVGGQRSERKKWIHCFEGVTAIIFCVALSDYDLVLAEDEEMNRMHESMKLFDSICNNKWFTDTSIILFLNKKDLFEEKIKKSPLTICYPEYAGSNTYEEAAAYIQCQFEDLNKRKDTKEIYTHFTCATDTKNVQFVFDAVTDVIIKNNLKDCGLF
# ALDH1A1 block: inhibitors of human aldehyde dehydrogenase 1A1. P00352. Potency, µM (highest dose often 75.3 µM), inactives show top-dose activity, negative = inhibition, hits mostly inhibitors. Purified ALDH1A1, NADH fluorescence, propionaldehyde substrate. hit rate 7.3% among 220,000. AID 1030;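 also: potency is read from the fitted curve at half-maximal effect; plate controls were no enzyme wells and a reference inhibitor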
# FBPA coupling cs: counter-screen for Giardia aldolase inhibitors: coupling enzyme system | coupling enzyme system counterscreen, AmpLite Red fluorescence | activity change, negative = inhibition, % at 58.2 µM, hits read low | hit rate 0.67% among 290,000 | AID 2472; in the data active = activity change below about -30%
#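 Compounds tested against the coupling enzymes alone at 57.5 uM final; readout was AmpLite Red fluorescence (525/598 nm) after 20 min at RT.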
# Sfp inh: inhibitors of Bacillus subtilis Sfp phosphopantetheinyl transferase; Q9F4F7; Biochemical Sfp PPTase activity, qHTS; Potency, µM, for the others: largest response in the series, negative = inhibition, hits mostly inhibitors; hit rate 3.5% among 310,000; AID 1490; active = well fitted curve in the direction sought with a large enough effect; inconclusive = small, poorly fitted or top-dose-only effect, or another doubt; inactive = no such curve, though single readings can be large; an effect the other way counts as inactive or inconclusive;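 also: the enzyme is Sfp with the accession as filed and its product quenches rhodamine fluorescence; potency is read from the fitted curve at half-maximal effect; 0% = enzyme reaction without inhibitor and -100% = no enzyme wells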
#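 After 15 min at room temperature with compound, 15 nM Sfp received 5 uM rhodamine-CoA plus 12.5 uM BHQ-2-ybbR (50 mM Hepes pH 7.6, 10 mM MgCl2). Rate came from the fluorescence difference over 30 min, ex 525/em 598 nm.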
# KDM4E inh: JMJD2E (human) inhibition. B2RXH2. JMJD2E catalytic domain, FDH-coupled NADH fluorescence (FDH is formaldehyde dehydrogenase). Potency, µM (series often up to 57.1 µM), for inactives: top-dose activity change, negative = inhibition, hits mostly inhibitors. hit rate 1.6% among 230,000. AID 2147;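 also: potency is read from the fitted curve at half-maximal effect; 0% = wells with enzyme and -100% = buffer wells without enzyme; nearly all actives have a fitted effect of over 50% in size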
# Target sequence (B2RXH2 1-337 limits assumed): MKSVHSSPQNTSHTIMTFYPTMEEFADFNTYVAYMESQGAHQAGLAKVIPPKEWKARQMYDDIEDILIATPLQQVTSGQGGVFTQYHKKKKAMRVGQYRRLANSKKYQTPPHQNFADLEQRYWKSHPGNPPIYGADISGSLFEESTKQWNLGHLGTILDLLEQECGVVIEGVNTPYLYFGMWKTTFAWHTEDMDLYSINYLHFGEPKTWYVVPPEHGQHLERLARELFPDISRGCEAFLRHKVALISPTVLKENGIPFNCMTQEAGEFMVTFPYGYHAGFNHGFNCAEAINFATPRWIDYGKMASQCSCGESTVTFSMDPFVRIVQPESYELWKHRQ
# * = called active by the depositor; ? = inconclusive; . = not tested or not shown; [ ] = remark or other dose. Unless noted, calls follow the shape of the dose curve; as a rule, active = well fitted inhibition curve with a large enough effect (not every such curve was filed as active); inconclusive = small, poorly fitted or top-dose-only effect, or another doubt; inactive = no such curve, though single readings can be large or run the other way. Unless noted, % is scaled to controls: 0 for no effect and ±100 for the full control effect.
SMILES,NPSR antagonist,RGS12 GoLoco inh,ALDH1A1 block,FBPA coupling cs,Sfp inh,KDM4E inh
COc1ccc(NC(=S)N(CCCN2CCC(C)CC2)Cc2cccs2)cc1Cl,-50%,-2%,0%,0,32µM*,-6%
COc1ccc(NC(=O)CCCc2ccccc2)cc1OC,.,.,.,1,0%,.
CC(=O)/C=C/n1c(=S)oc2ccccc21,-13%,-2%,7.9µM*,1,0%,3%
O=C(c1ccco1)N1N=C2CCCCCC2C1(O)C(F)(F)F (stereo not drawn),-29%,3%,?,-1,2%,-3%
C=C(C)C1CC=C(C)/C(=N/NC(=S)Nc2ccccc2)C1 (stereo not drawn),-13%,5%,35µM*,1,-26%,2%
CC(C)C(NC(=O)OCc1ccccc1)C(=O)OCC(=O)NCc1ccco1 (stereo not drawn),-15%[46.1 µM],10%,?,4,56µM*,2%
CCOc1ccc(N(CC(=O)NC2CCCCC2)C(=O)CCC(=O)Nc2nccs2)cc1,.,.,.,1,9%,.
S=C(N=Nc1ccccc1)NNc1ccccc1,4%,8%,11µM*,-2,-14%,-17%
O=C(O)CSc1cc(NS(=O)(=O)c2cccc([N+](=O)[O-])c2)c2ccccc2c1O,-25%,-18%,3.5µM*,-40*,2.8µM*,?
Cc1ccc2c(c1)N[C@H](c1ccc(C(=O)O)cc1)c1cccn1-2,.,-3%[14.2 µM],?,.,.,.
C=CCn1c(N)cc(=O)nc1SCC(=O)Nc1ccc(C)cc1,7%,-2%,7%,3,23%,-7%
O=C(N/N=C/c1ccc(-c2ccc([N+](=O)[O-])cc2)o1)C(O)c1ccccc1 (stereo not drawn),-4%,11%,-9%,2,-7%,-2%
C=CCNC(=O)/C(C#N)=C/c1c(N2CCCCCC2)nc2ccccn2c1=O,.,.,.,0,5%,.
CN(CCCNS(=O)(=O)c1cccc2cccnc12)Cc1ccccc1,21%[46.1 µM],4%,14µM*,2,0%,?
CCN1CCN(C(=O)C(C)Nc2cc(Cl)c(OC)cc2OC)CC1 (stereo not drawn),-2%,-42%,-11%,-43*,-7%,?
CN(C)S(=O)(=O)c1cccc(-c2nn(-c3ccccc3)cc2/C=C(\C#N)c2nc3ccccc3[nH]2)c1,-23%,7%,7%,-2,4%,2%
O=C(NNc1ccc(O)cc1)c1ccc(Br)cc1,-2%,-8%,7.1µM*,1,13µM*,?
CCCCN1CCc2[nH]c(=S)[nH]c(=O)c2C1,6%,-18%,?,-6,?,-5%
CCN1C(=O)[C@H]2[C@@H](c3ccc(Cl)cc3)N3C(=O)CN(CC4CC4)C(=O)[C@@]3(C)[C@H]2C1=O,.,.,.,0,11%,.
O=C(Nc1cccc([N+](=O)[O-])c1)c1ccn[nH]1,13%,5%,2%,0,10%,-9%
CSCCC(NC(=O)OC(C)(C)C)C(=O)Oc1ccc2c(=O)c(-c3ccc4c(c3)OCCO4)coc2c1 (stereo not drawn),-13%[46.1 µM],7%,25µM*,-2,?,?
O=C(CC(c1ccccc1)C1CCCCC1=O)c1ccco1 (stereo not drawn),-10%,-2%,?,0,-10%,?
Nc1nc(CSC(=S)N2CCCCC2)nc(Nc2ccccc2)n1,-12%,14%,25µM*,2,-2%,?
O=C(Nc1cccc(-c2cnc3ccccc3n2)c1)C1CC(=O)N(c2ccccc2)C1 (stereo not drawn),.,.,.,.,-29%,.
N#Cc1cccc(NC(=O)N2CCCC3(CCN(S(=O)(=O)c4ccccc4)CC3)C2)c1,.,-9%,-12%,-3,27%,.
SMILES,NPSR antagonist,RGS12 GoLoco inh,ALDH1A1 block,FBPA coupling cs,Sfp inh,KDM4E inh
C[n+]1cccc2c(Br)ccc([O-])c21,33%,-25%,?,-69*,56µM*,?
O=C1C(Cl)=C(NC2CCc3ccccc32)C(=O)c2ncccc21 (stereo not drawn),.,-7%,11µM*,-7,45µM*,5µM*
CC1(C)CC(CCNC(=O)CCl)(c2ccccc2)CCO1 (stereo not drawn),7%,6%,.,2,7%,-1%
Cc1ccc(NC(=S)Nc2ccc3cn[nH]c3c2)cc1C,-5%[46.1 µM],.,?,3,-12%,?
Cc1ccc(N(CC(=O)NC2CCCC2)C(=O)c2nsc(Cl)c2Cl)cc1,.,.,.,0,7%,.
COc1ccc(C(=O)CCN2CCCCCC2)cc1,-2%[46.1 µM],1%,0.063µM*,1,?,-3%
COc1ccc(OCCNC(=O)c2ccccc2OCC(=O)N2CCCCC2)cc1,-8%[46.1 µM],12%,3.5µM*,4,2%,-5%
O=C(NCc1ccccc1)c1ccc(Cc2nc3ccccc3[nH]2)cc1,.,.,9%,.,.,.
COCCn1c(C(=O)N2CCCC2)cc2c1C[C@H]1CN(C(=O)c3ccccc3)[C@@](Cc3ccc(OC)cc3)(C(=O)OC)[C@@H]21,.,-6%,-4%,1,7%,-17%
COc1ccc(-n2nc3c(c2NC(=O)C24CC5CC(CC(C5)C2)C4)CS(=O)C3)cc1 (stereo not drawn),-14%[46.1 µM],-7%,2.8µM*,0,-13%,9%
N#C/C(=C(/O)CO/N=C/c1ccccc1Cl)c1nc2ccccc2[nH]1,3%,12%,10%,1,20%,-2%
Cc1c(C(=O)O)sc2nc(/C=C/c3cccc(F)c3)[nH]c(=O)c12,.,.,.,1,9%,.
Cc1ccc(S(=O)(=O)N(C)C)cc1NC(=O)CCNC(=O)c1ccco1,.,.,.,2,15%,.
COC(=O)CN1C(=O)[C@H]2[C@@H](c3ccc(C)o3)N3C(=O)CN(Cc4ccc(-c5ccccc5)cc4)C(=O)[C@@]3(C)[C@H]2C1=O,.,.,.,-1,13µM*,.
Cc1ccc(N2CC(C(=O)Nc3ccc(S(=O)(=O)Nc4nccs4)cc3)CC2=O)cc1 (stereo not drawn),-3%,4%,20µM*,2,13%,1%
CCN1CCN(c2nc3sc4c(c3c(=O)n2-c2ccc(OC)cc2)CCCCC4)CC1,-23%[46.1 µM],37%,10µM*,0,-9%,5%
Cc1ccc(SCc2cc(=O)[nH]c(/N=C(\N)Nc3ccc(C)c(C)c3)n2)cc1,?,3%,8.9µM*,0,11%,0%
O=S(=O)(c1ccccc1)N1CCN(c2nnnn2-c2ccccc2)CC1,-13%[46.1 µM],-1%,-2%,2,27%,-3%
C[n+]1ccccc1/C=N/O,11%,-1%,-5%,2,11%,0%
COC(=O)NC(/C(C(=O)OC)=C(\C)NCc1ccccc1)c1ccc2ccccc2c1 (stereo not drawn),.,.,3.5µM*,-14,-28%,.
C=CCn1c(-c2cccc(OC)c2)n[nH]c1=S,8%,17%,-1%,1,1%,?
COc1ccc(NC(=S)N/C(=N/CS(=O)(=O)c2ccccc2)c2ccccc2)cc1,-9%[46.1 µM],3%,1%,-4,-5%,-1%
